One may read the cell viability as a read-out of living cells in per cent, often relative to untreated cells.

SMILES strings stand for the structures. The whole screen tested about 2,100 compounds, of which about 180 (8.6%) showed an effect of 50% or more. Many of the other results were omitted from the sample, so strong results are more common in it than they were.

For this experiment, the system named is MOLM1 and UCSD/AML1 (averaged). The experiment can be described thus: cell viability relative to DMSO control (POC); higher = less growth inhibition. Conditions: 1 µM; 72 h. How it is done: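 Primary viability screen in the 3q26 EVI1-high AML cell lines MOLM1 and UCSD/AML1 (1.5e3 cells/well, 384-well), compounds at 1 uM for 72 h. ATP CellTiter-Glo read-out given as percent of viable cells over DMSO control (POC), averaged over duplicates. DMSO was the negative control and 5 uM etoposide the positive control. This mapping covers the MicroSource Spectrum and Selleck anticancer libraries (drug names).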
Turning to `Cc1occc(=O)c1O`, the cell viability turned out to be 103%.

For the compound `Cc1nc(Nc2ncc(C(=O)Nc3c(C)cccc3Cl)s2)cc(N2CCN(CCO)CC2)n1`, the cell viability amounted to 29.5%.

For `CCCC(=O)[O-].[Na+]` [Sodium butyrate], the cell viability was determined as 91.3%.

Consider `Cn1cc(-c2ccc3nnc(Sc4ccc5ncccc5c4)n3n2)cn1`, for which the cell viability is 82.3%.

As for `Cn1cc(-c2ccc3nnc(C(F)(F)c4ccc5ncccc5c4)n3n2)cn1`, the cell viability amounted to 101%.

Regarding `OCCn1cc(-c2cnc3nnn(Cc4ccc5ncccc5c4)c3n2)cn1`, the cell viability was 26.7%.

Regarding `C[C@]12CC[C@H](O)CC1=CC[C@@H]1[C@@H]2CC[C@]2(C)C(c3cccnc3)=CC[C@@H]12` [Abiraterone (CB-7598)], the cell viability stood at 102%.

Take `COc1cc2c(cc1OC)[C@@H]1Cc3ccc(OC)c(OC)c3CN1CC2`: the cell viability was 108%.

For `CN(C)CCOc1ccc(-c2nc(-c3ccncc3)c(-c3ccc4c(c3)CC/C4=N\O)[nH]2)cc1`, the cell viability was determined as 76.1%.

For `COc1cc(/C=C/C(=O)O)ccc1O`, the cell viability turned out to be 104%.

For `O=C1C=C2CC3(O)COc4cc(O)ccc4C3=C2C=C1O` (stereo not given), the cell viability amounted to 99.3%.

On to `Cc1cnc(NC(=O)Nc2cc(Br)c(C)cc2OC[C@@H]2CNCCO2)cn1`, for which the cell viability is 46.1%.

As for `COc1c2ccoc2nc2c(OC)c(OCC(O)C(C)(C)O)ccc12` (stereo not given), the cell viability is 90.2%.

Take `CC(C)=CC1C(CO)C1(C)C` (stereo not given): the cell viability stood at 104%.

In the case of `O=c1[nH]c(=O)n([C@H]2C[C@H](O)[C@@H](CO)O2)cc1F` [Floxuridine], the cell viability worked out at 64.4%.

For `Nc1nc(F)nc2c1ncn2[C@@H]1O[C@H](CO)[C@@H](O)[C@@H]1O` [Fludarabine (Fludara)], the cell viability came to 53%.

On to `Nc1ncn([C@H]2C[C@H](O)[C@@H](CO)O2)c(=O)n1` [Decitabine], for which the cell viability is 41.3%.

Regarding `COc1nc(N)nc2c1ncn2[C@@H]1O[C@H](CO)[C@@H](O)[C@@H]1O` [Nelarabine (Arranon)], the cell viability is 109%.

For the compound `CCc1cn([C@H]2C[C@H](O)[C@@H](CO)O2)c(=O)[nH]c1=O`, the cell viability is 91.5%.

As to `NC(=O)c1ccc[n+]([C@@H]2O[C@H](COP(=O)([O-])OP(=O)(O)OC[C@H]3O[C@@H](n4cnc5c(N)ncnc54)[C@H](O)[C@@H]3O)[C@@H](O)[C@H]2O)c1`, the cell viability is 81.6%.

Regarding `Nc1ncnc2c1ncn2[C@@H]1O[C@H](COP(=O)(O)O)[C@@H](O)[C@H]1O`, the cell viability was determined as 99.1%.

For the compound `Nc1nc(F)nc2c1ncn2[C@@H]1O[C@H](COP(=O)(O)O)[C@@H](O)[C@@H]1O`, the cell viability was 74.4%.

On to `Nc1nc(Cl)nc2c1ncn2[C@H]1C[C@H](O)[C@@H](CO)O1` [Cladribine], for which the cell viability was 5.67%.

`Nc1nc(F)nc2c1ncn2[C@@H]1O[C@H](COP(=O)(O)O)[C@@H](O)[C@@H]1O` [Fludarabine Phosphate (Fludara)]: the cell viability was 44.2%.

Consider `O=c1[nH]c(=O)n([C@H]2C[C@H](O)[C@@H](CO)O2)cc1F`, for which the cell viability was found to be 83.1%.

For the compound `Nc1nc(Cl)nc2c1ncn2[C@@H]1O[C@H](CO)[C@@H](O)[C@@H]1F` [Clofarabine], the cell viability stood at 6.72%.

Consider `Nc1ncn([C@@H]2O[C@H](CO)[C@@H](O)[C@H]2O)c(=O)n1` [Azacitidine (Vidaza)], for which the cell viability came to 84.2%.

Consider `Nc1ncnc2c1ncn2[C@H]1C[C@H](O)[C@@H](CO)O1`, for which the cell viability stood at 90.9%.

For `Nc1ncn([C@@H]2O[C@H](CO)[C@@H](O)[C@H]2O)c(=O)n1`, the cell viability came out at 77.4%.

Take `OC[C@@H](O)[C@@H](O[C@@H]1O[C@H](CO)[C@@H](O)[C@H](O)[C@H]1O)[C@H](O)[C@@H](O)CO`: the cell viability is 92.2%.

Take `COc1ccc([C@H]2Oc3cc(OC)cc(OC)c3C[C@H]2O)cc1`: the cell viability stood at 98.4%.

Take `COC(=O)C[C@H]1C2(C)CC34OC5(C)O[C@@]6([C@H](OC)C(OC(=O)C(C)C)[C@]7(C)C(/C(=C(/OC)C(C)C)C(=O)O[C@H]7c7ccoc7)[C@@]6(O5)[C@H](OC)[C@@]3(OC)C2OC(C)=O)[C@]14C` (stereo not given in full): the cell viability came to 105%.

`Cc1c(C(=O)O)c(O)cc2c1C(=O)c1c(O)c([C@@H]3O[C@H](CO)[C@@H](O)[C@H](O)[C@H]3O)c(O)c(O)c1C2=O`: the cell viability was determined as 92.5%.

Take `O=C(O)c1cccc(O)c1O`: the cell viability turned out to be 107%.

Consider `C[C@H]1[C@H](C)CC[C@]2(CO)CC[C@]3(C)C(=CC[C@@H]4[C@@]5(C)CC[C@H](O)C(C)(C)[C@@H]5CC[C@]43C)[C@H]12`, for which the cell viability was determined as 110%.

With `CC(=O)O[C@@H]1CC2C(C)(C)C(=O)CC[C@]2(C)C2CC[C@]3(C)C(=CC(=O)O[C@H]3c3ccoc3)[C@@]21C` (stereo not given in full), the cell viability was 110%.

For `COc1c(OC)c2occc2c2oc(=O)ccc12`, the cell viability was found to be 117%.

As for `CC(=O)O[C@H]1CC[C@]2(C)[C@H]3CC=C4[C@@H]5CC(C)(C)CC[C@]5(C)CC[C@@]4(C)[C@]3(C)CC[C@H]2C1(C)C` [beta-AMYRIN ACETATE], the cell viability is 107%.

As for `CC(=O)CC(=O)CCC(=O)O`, the cell viability turned out to be 96.2%.

Take `CCOC(=O)c1c(C)cc(O)cc1O`: the cell viability was determined as 104%.

On to `CC1=CCCC(C)=CCC(C)(C)C=CC1` [HUMULENE (alpha)], for which the cell viability came out at 113%.

As to `CN(C)Cc1ccc(-c2nc3cccc4c3n2CCNC4=O)cc1`, the cell viability was 100%.

For the compound `CCC(=O)N1CCN(c2ccc(-n3c(=O)ccc4cnc5ccc(-c6cnc7ccccc7c6)cc5c43)cc2C(F)(F)F)CC1` [Torin 1], the cell viability is 20.8%.

`Nc1ccc(-c2ccc3ncc4ccc(=O)n(-c5cccc(C(F)(F)F)c5)c4c3c2)cn1` [Torin 2]: the cell viability was determined as 10%.

With `COc1ccc2c3n(c(=NC(=O)c4cccnc4)nc2c1OC)CCN3`, the cell viability was 64.3%.

As for `COc1cc(C)c(C(=O)O)c(O)c1`, the cell viability turned out to be 100%.

`S=C(NCc1ccc2c(c1)OCO2)N1CCN(c2ncnc3c2oc2ccccc23)CC1` [Amuvatinib (MP-470)]: the cell viability stood at 77.9%.

`COC(=O)[C@@H]1OC(=O)[C@H]2O[C@@]23[C@@]1(C)CCC1[C@@]2(C)CCC(=O)C(C)(C)C2C[C@@H](OC(C)=O)[C@]13C` (stereo not given in full): the cell viability is 99%.

Regarding `O=C(Nc1c[nH]nc1-c1nc2ccc(CN3CCOCC3)cc2[nH]1)NC1CC1`, the cell viability came to 17.5%.

Take `CC(=O)Oc1cc(OC(C)=O)c2c(c1)O[C@H](c1ccc(OC(C)=O)c(OC(C)=O)c1)[C@H](OC(C)=O)C2`: the cell viability is 104%.

The values are drawn from the supplement of paper PMC11150407.
